Inconclusive results are not listed. A call without a number means that no potency is given here. Unmarked numbers belong to inactive results. Activity calls are given as the source filed them. Calls come from the whole dose curve; as a rule, active = well fitted inhibition curve with a large enough effect; inconclusive = small, poorly fitted or top-dose-only effect; inactive = flat fitted curve, though single readings scatter. Where a SMILES comes first, the peptide text is derived from it.

Chain of Calcium and integrin-binding protein 1 (Homo sapiens) (Q99828 whole entry, looked up): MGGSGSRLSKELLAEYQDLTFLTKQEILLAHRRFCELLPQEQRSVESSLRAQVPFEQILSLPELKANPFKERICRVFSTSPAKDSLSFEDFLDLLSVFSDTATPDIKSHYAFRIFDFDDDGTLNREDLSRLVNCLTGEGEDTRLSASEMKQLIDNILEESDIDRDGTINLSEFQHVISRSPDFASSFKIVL

The assay concerns the target Calcium and integrin-binding protein 1 (Homo sapiens) (UniProt Q99828). As to the kind of experiment: Primary qHTS for Identification of Calcium Integrin Binding Protein 1 (CIB1) Competitor (AID 1508620).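 Note: GST tagged CIB1 binding a fluorescein labelled alphaIIb integrin peptide tracer; top concentration of the series differs between compounds.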 The conditions noted are these: CIB1-GST / FITC-alphaIIb peptide fluorescence polarization; series mostly up to 57.7 µM. In a few lines:
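Fluorescence polarization competition: CIB1-GST (1 uM final) preincubated with compound 15 min at room temperature, then FITC-labeled alphaIIb peptide (100 nM final) added for another 15 min. Polarization read at Ex 480/Em 540.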
A general note: qHTS replaces the single test concentration by a dilution series.
Consider `CC(C)=CCC/C(C)=C/CO[C@@H]1O[C@H](CO[C@@H]2OC[C@](O)(CO)[C@H]2O)[C@@H](O)[C@H](O)[C@H]1O`, for which the Potency result is “inactive”.

Take `CC1OC(OC2C(OC3C(O[C@H]4CC[C@@]5(C)C(CC[C@]6(C)C5CC=C5C7CC(C)(C)CC(O)[C@]7(C)CC[C@]56C)C4(C)C)OC(C(=O)O)C(O)C3O)OCC(O)C2O)C(O)C(O)C1O` (some centres undefined): the Potency result is “inactive”.

As to `CC(=C\C(C)O)/C=C(\C)C(=O)CC1CC(CC(N)=O)CC(=O)O1` (centres undefined), the Potency entry was “inactive”.

Consider `CC(=O)c1ccc(O[C@@H]2O[C@H](CO[C@@H]3OC[C@@H](O)[C@H](O)[C@H]3O)[C@@H](O)[C@H](O)[C@H]2O)cc1`, for which the Potency result is “inactive”.

With `CCC1=C(C)C(=O)C(C)CC12C(=O)CCC2C(=O)O` (centres undefined), the Potency result was “inactive”.

With `CC1OC(O[C@@H]2[C@@H](O)[C@H](OC(=O)[C@]34CCC(C)(C)C[C@H]3C3=CCC5[C@@]6(C)CC[C@H](O[C@@H]7O[C@H](C(=O)O)[C@@H](O)[C@H](O[C@@H]8OC[C@@H](O)[C@H](O)[C@H]8O)[C@H]7O[C@@H]7O[C@H](CO)[C@H](O)[C@H](O)[C@H]7O)[C@@](C)(C=O)C6CC[C@@]5(C)[C@]3(C)C[C@H]4O)O[C@H](C)[C@@H]2OC2OC(C)C(OC3OCC(O)C(O)C3O)C(O)C2O)C(O)C(O)C1O` (some centres undefined), the activity change, negative = inhibition was 3.33% [at 12.4 µM].

Regarding `CCOC(=O)C(CCc1ccccc1)NC(C)C(=O)N1Cc2ccccc2CC1C(=O)O` (centres undefined), the Potency result is “inactive”.

As for `CC(=O)O[C@@H]1[C@H](O[C@@H]2O[C@H](CO)[C@@H](O)[C@H](O)[C@H]2O)[C@@H](O[C@@H]2O[C@@H](C)[C@H](O)[C@@H](O[C@@H]3O[C@H](CO)[C@@H](O)[C@H](O)[C@H]3O)[C@H]2O)[C@H](OC(=O)[C@]23CCC(C)(C)C[C@H]2C2=CCC4[C@@]5(C)C[C@H](O)[C@H](O[C@@H]6O[C@H](C(=O)O)[C@@H](O)[C@H](O)[C@H]6O)[C@@](C)(C(=O)O)C5CC[C@@]4(C)[C@]2(C)CC3)O[C@@H]1C` (some centres undefined), the activity change, negative = inhibition was -1.12% [at 12.4 µM].

Consider `NC(=O)NCCCC(NC(=O)Cc1ccccc1)C(=O)O` (centres undefined), for which the Potency entry was “inactive”.

As for `C=C(C(=O)O)C1CC(OC(=O)CC(C)CC)C2(C)CCCC(=C)C2C1` (centres undefined), the Potency entry is “inactive”.

Regarding `COc1ccc(C(=O)OC2C3C=COC(OC4OC(CO)C(O)C(O)C4O)C3C3(CO)OC23)cc1OC` (centres undefined), the Potency entry was “inactive”.

For the compound `CC(=O)O[C@@H](C[C@@H]1C=C(C)C(=O)O1)[C@H](C)[C@H]1CCC2[C@@]3(C)CC[C@H](O[C@@H]4O[C@H](CO)[C@@H](O)[C@H](O)[C@H]4O[C@@H]4O[C@@H](C)[C@H](O)[C@@H](O)[C@H]4O)C(C)(C)C3CC[C@@]2(C)[C@@]12COC(=O)C2` (some centres undefined), the Potency result was “inactive”.

With `O=S(=O)(O)c1ccc(Nc2ncnc3c2ncn3[C@@H]2O[C@H](CO)[C@@H](O)[C@H]2O)cc1`, the Potency entry is “inactive”.

On to `C=C(CCO)C(=O)OCC1OCC(OC(=O)C(=C)CCO[C@@H]2O[C@H](COC(=O)C(=C)CCO[C@@H]3O[C@H](CO)[C@@H](O)[C@H](O)[C@H]3O)[C@@H](O)[C@H](O)[C@H]2O)C(O)C1O` (some centres undefined), for which the Potency entry is “inactive”.

With `COc1cc(O)cc2c1C(=O)OC(C)C2` (centres undefined), the Potency entry was “inactive”.

Consider `CN1CCN(C(=O)c2cc3cc(Cl)ccc3[nH]2)CC1`, for which the Potency result is “inactive”.

On to `CC1=CC[C@@]2(C)CC[C@@](O)(C(C)C)[C@@H]2[C@@H](O)C1`, for which the Potency result is “inactive”.

With `CC(C)=CC[C@H]1O[C@]2(O)C([C@H]3CCC4[C@@]5(C)CC[C@H](O[C@@H]6O[C@H](CO)[C@H](O)[C@H](O[C@@H]7O[C@H](CO)[C@@H](O)[C@H](O)[C@H]7O)[C@H]6O[C@@H]6O[C@@H](C)[C@H](O)[C@@H](O)[C@H]6O)C(C)(C)C5CC[C@@]4(C)[C@]3(C)[C@H]2O)[C@@]1(C)O` (some centres undefined), the Potency result was “inactive”.

Regarding `COc1c2c(c(C)c3c1C(=O)OC3)OC1(C)CC(O)C34OC(OC)(CCC3(C)C1C2)OC4(C)CO` (centres undefined), the Potency entry was “inactive”.

`O=C(OC[C@H]1O[C@@H](Oc2ccccc2COC(=O)C2(O)C=CCCC2O)[C@H](O)[C@@H](O)[C@@H]1O)c1ccccc1` (some centres undefined): the Potency result is “inactive”.

As for `CC(C)CC(=O)NCCn1cc(C(=O)O)c(=O)cc1C(O)c1ccccc1` (centres undefined), the Potency result was “inactive”.

Take `C=C1[C@H]2CCC3[C@]4(C)CCC[C@@](C)(C(=O)O)C4CC[C@]3(C2)[C@H]1OC(C)=O` (some centres undefined): the Potency result was “inactive”.

As to `CC1(C)CCC2(C(=O)O)CCC3(C)C(=CCC4C5(C)CCC(O)C(C)(CO)C5C(O)CC43C)C2C1` (centres undefined), the Potency result is “inactive”.

Consider `C=C[C@H]1[C@H](O[C@@H]2O[C@H](CO)[C@@H](O)[C@H](O)[C@H]2O)OC=C2C(=O)N3Cc4c([nH]c5ccccc5c4=O)[C@@H]3C[C@H]21`, for which the Potency entry is “inactive”.

In the case of `CCC/C=C/C=C/C1CC(O)C(O)C(=O)C1CO` (centres undefined), the Potency entry is “inactive”.

Turning to `O=C(Cc1ccccc1)OC[C@H]1O[C@H](O[C@H]2O[C@H](CO)[C@@H](O)[C@H](O)[C@H]2O)[C@H](O)[C@@H](O)[C@@H]1O`, the Potency entry is “inactive”.

`NC(=O)C(O[C@@H]1O[C@H](CO[C@@H]2O[C@H](CO)[C@@H](O)[C@H](O)[C@H]2O)[C@@H](O)[C@H](O)[C@H]1O)c1ccccc1` (some centres undefined): the Potency entry is “inactive”.

Turning to `C[C@H](/C=C/[C@@]1(O)[C@H](C)CC(=O)CC1(C)C)O[C@@H]1O[C@H](CO[C@@H]2OC[C@@H](O)[C@H](O)[C@H]2O)[C@@H](O)[C@H](O)[C@H]1O`, the Potency entry was “inactive”.

Regarding `CC(C)C1NC(=O)CNC(=O)C2CCCN2C(=O)C(Cc2c[nH]c3ccccc23)NC(=O)CNC(=O)C(Cc2ccc(O)cc2)NC(=O)CNC1=O` (centres undefined) (cyclo(GVGYGWP); configuration not given here), the Potency result was “inactive”.

For the origin of these results see PubChem BioAssay (NCATS).
